From PubChem BioAssay (NCI)
The panel holds about 83,000 compounds, 20% with a hit somewhere; the sample as a whole holds those more often.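 Step 1: grow cells in 96-well plates. Step 2: add test compound at a single concentration. Step 3: incubate 48 h. Step 4: record percent growth.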 Values without a mark were called inactive. Activity calls are given as the source filed them. Rule for the calls: active = growth percent below 10; inactive = the rest.

Experiments:
Assay in all cases: NCI-60 one-dose screen, 48 h (100 = growth as untreated, 0 = no growth, -100 = all killed)
SK-MEL-2 melanoma = settings: 10 µM unless noted
EKVX NSCLC = settings: 10 µM
SN12C renal = settings: 10 µM unless noted
UO-31 renal = settings: 10 µM unless noted
TK-10 renal = settings: 10 µM unless noted
ACHN renal = settings: 10 µM unless noted
A498 renal = settings: 10 µM unless noted
CCRF-CEM leukemia = settings: 10 µM
MOLT-4 leukemia = settings: 10 µM unless noted
SR leukemia = settings: 10 µM unless noted
RPMI-8226 leukemia = settings: 10 µM unless noted
OVCAR-8 ovarian = settings: 10 µM unless noted
OVCAR-5 ovarian = settings: 10 µM unless noted
OVCAR-4 ovarian = settings: 10 µM unless noted
SK-OV-3 ovarian = settings: 10 µM unless noted
IGROV1 ovarian = settings: 10 µM unless noted
OVCAR-3 ovarian = settings: 10 µM unless noted
HS 578T breast = settings: 10 µM unless noted
NCI/ADR-RES ovarian = settings: 10 µM unless noted

| SMILES | growth (SK-MEL-2 melanoma) | growth (EKVX NSCLC) | growth (SN12C renal) | growth (UO-31 renal) | growth (TK-10 renal) | growth (ACHN renal) | growth (A498 renal) | growth (CCRF-CEM leukemia) | growth (MOLT-4 leukemia) | growth (SR leukemia) | growth (RPMI-8226 leukemia) | growth (OVCAR-8 ovarian) | growth (OVCAR-5 ovarian) [%] | growth (OVCAR-4 ovarian) | growth (SK-OV-3 ovarian) | growth (IGROV1 ovarian) | growth (OVCAR-3 ovarian) | growth (HS 578T breast) | growth (NCI/ADR-RES ovarian) |
| --- | --- | --- | --- | --- | --- | --- | --- | --- | --- | --- | --- | --- | --- | --- | --- | --- | --- | --- | --- |
| Cc1cc2c(-c3nc4ccccc4[nH]3)c(O)c(O)cc2c(O)c1-c1c(C)cc2c(-c3nc4ccccc4[nH]3)c(O)c(O)cc2c1O | 7.6% (active) | 8.33% (active) | 9.17% (active) | -30.6% (active) | -6.24% (active) | 1.78% (active) | -3.57% (active) | 3.98% (active) | 2.22% (active) | 6% (active) | 9.72% (active) | -6.85% (active) | 26.2 | 6.83% (active) | -35.6% (active) | 12.7% | 20.6% | 4.85% (active) | -12.6% (active) |
| COc1ccc(-c2nc(SCC(C)C)nc(Nc3ccccc3)c2C#N)cc1 | 111% | 85% | 60.2% | 56.8% | 46.9% | 27.4% | 75.2% | 64.6% | 88.2% | 48.9% | 87.6% | 74.4% | 103 | -12.2% (active) | 97.6% | 74.7% | 46.2% | 72.7% | 85.9% |
| COc1ccc(/C=C(/C(=O)N2CCCCC2)c2cc(OC)c(OC)c(OC)c2)cc1 | 28.5% | 42.5% | 39.2% | 48.2% | 77.3% | 49% | -2.33% (active) | 14.1% | 30.9% | 13.6% | 15.7% | 34.4% | 35.1 | 56.8% | 27.6% | 42% | -19.2% (active) | 20.9% | 6.26% (active) |
| COc1ccc2oc(=O)cc(CN3C(=O)S/C(=C\c4ccc(Cl)cc4)C3=O)c2c1 | 106% | 93% | 108% | 83.4% | 108% | 105% | 106% | 86.5% | 89.2% | 71.8% | 73.1% | 100% | 97.3 | 91.7% | 113% | 102% | 89.1% | 108% | 94.6% |
| O=C(/C=C1\C(=O)N(Cc2ccccc2)c2ccccc21)c1ccc(OCCN2CCCCC2)cc1 | 88.6% | 64.2% | 0.718% (active) | -25.9% (active) | 40.3% | -25.4% (active) | 68.4% | 1.17% (active) | 9.65% (active) | -21.6% (active) | – | 7.86% (active) | 39.8 | -22.3% (active) | 99.7% | 6.02% (active) | -37% (active) | 77.7% | 65.7% |
| COc1ccc(C(=O)c2no[n+]([O-])c2C(=O)c2ccc(OC)cc2)cc1 | 93% | 64.8% | 72.5% | -100% (active) | 5.22% (active) | -47% (active) | 116% | -68.7% (active) | -80.1% (active) | – | -68.1% (active) | – | 89.8 | -68.5% (active) | 113% | – | -100% (active) | 108% | 96.2% |
| CCCNC(=O)Oc1ccc(/C(=C(/C)Cc2ccc(OC)cc2)c2ccc(OCCN3CCCC3)cc2)cc1 | 98.8% | 70.1% | 71.3% | 50.3% | 83.4% | 78.6% | – | 50.7% | 52.8% | -20.2% (active) | 49.5% | 79.5% | 88.4 | 61.5% | 81.3% | 81.9% | 83.6% | 58.3% | 75.9% |
| CC1=NN(c2cccc(Cl)c2)C(=O)/C1=C\c1cn(-c2nc(N3CCOCC3)nc(N3CCOCC3)n2)c2ccccc12 | 110% | 105% | 104% | 83.3% | 93.4% | 103% | 116% | 100% | – | 100% | 98.3% | 107% | 103 | 105% | 109% | 106% | 106% | 104% | 103% |
| COc1ccc(CN2C(=O)/C(=C\C(=O)c3ccc(OCCN4CCCCC4)cc3)c3ccccc32)cc1 | 97.4% | 87.6% | 26.3% | 39.3% | 113% | 48.7% | 88.4% | 8.94% (active) | 3.78% (active) | -22.2% (active) | – | 80.8% | 76.3 | 45.4% | 107% | 68.7% | 44.3% | 81.3% | 83.3% |
